Results filed as inconclusive are left out. Unmarked numbers belong to inactive results. Calls come from the whole dose curve; as a rule, active = well fitted inhibition curve with a large enough effect; inconclusive = small, poorly fitted or top-dose-only effect; inactive = flat fitted curve, though single readings scatter.
target: Tyrosine-protein phosphatase non-receptor type substrate 1 (Homo sapiens) + Leukocyte surface antigen CD47 (Homo sapiens) (UniProt P78324+Q08722); assay: CD47-SIRPalpha protein protein interaction - Alpha assay qHTS validation (AID 1347059); conditions: AlphaScreen CD47-His/biotin-SIRPalpha binding, LOPAC; series mostly up to 38.3 µM; activity change, negative = inhibition: at the top concentration;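 note: bead proximity luminescence from CD47 binding SIRPalpha after compound preincubation with SIRPalpha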
Sequence (P78324 whole entry, looked up): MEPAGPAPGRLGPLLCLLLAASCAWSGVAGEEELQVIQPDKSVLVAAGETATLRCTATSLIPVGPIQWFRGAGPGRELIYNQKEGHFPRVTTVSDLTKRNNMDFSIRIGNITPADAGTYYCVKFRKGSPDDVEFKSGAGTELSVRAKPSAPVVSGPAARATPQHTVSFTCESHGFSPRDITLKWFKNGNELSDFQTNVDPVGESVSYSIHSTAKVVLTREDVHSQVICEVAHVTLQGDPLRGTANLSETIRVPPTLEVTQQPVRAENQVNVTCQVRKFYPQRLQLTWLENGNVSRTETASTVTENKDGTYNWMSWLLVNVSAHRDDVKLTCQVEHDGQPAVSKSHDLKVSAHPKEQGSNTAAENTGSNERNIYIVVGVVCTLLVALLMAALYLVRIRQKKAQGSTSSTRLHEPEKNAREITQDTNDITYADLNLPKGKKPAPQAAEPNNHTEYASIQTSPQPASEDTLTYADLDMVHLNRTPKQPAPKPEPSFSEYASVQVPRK
Sequence (Q08722 whole entry, looked up): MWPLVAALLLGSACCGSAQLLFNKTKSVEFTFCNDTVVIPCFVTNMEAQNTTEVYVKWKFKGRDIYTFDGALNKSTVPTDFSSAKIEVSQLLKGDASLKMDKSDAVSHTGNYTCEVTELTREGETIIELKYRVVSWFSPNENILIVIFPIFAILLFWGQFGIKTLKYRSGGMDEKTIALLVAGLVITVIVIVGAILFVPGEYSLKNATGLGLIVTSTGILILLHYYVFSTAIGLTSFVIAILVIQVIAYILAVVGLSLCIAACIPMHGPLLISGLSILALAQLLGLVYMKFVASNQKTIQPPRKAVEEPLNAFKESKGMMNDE
Description: SIRPalpha is a myeloid cell expressed immunomodulatory receptor that binds the tumor expressed immune checkpoint CD47. Therapeutic disruption of this interaction leads to immune-mediated tumor rejection. This assay was used to quantitate CD47-SIRPalpha binding biochemically and evaluate chemical libraries for novel CD47-SIRPalpha inhibitors. To recapitulate the biological interaction of CD47 and SIRPalpha, we designed expression constructs to produce their recombinant, soluble, extracellular interaction domains. CD47 was produced with an N-terminal 6His tag. SIRPalpha was produced with an N-terminal Avi-Tag for site-specific biotin incorporation. The CD47-SIRPalpha interaction was measured by AlphaScreen using affinity tag linked reagents (Ni-NTA acceptor bead and streptavidin donor bead). SIRPalpha without biotin incorporation was used as a positive control inhibitor.
PROTOCOL TABLE (as described by Miller, T. et al. 2019)
SEQUENCE No. (e.g., 1, 2, 3, etc.); […] (e.g., Cells, Incubation, Reagent, etc.); VALUE and DESCRIPTION.
1a. Reagent. 2 uL SIRPalpha-biotin (25 nM) added to respective wells in Assay buffer; white/solid bottom high base, med bind 1536-well plates (Greiner 789075)
1b. Reagent. 2 uL Assay buffer negative control for background fluorescence
2. Reagent. 23 nL library compounds (7-pt, 1:4 intraplate titration series) or DMSO control transferred by Pin Tool
3. Centrifuge. Centrifuge plate for 30 s at 1000 RPM
4. Incubation.#Incubate reagents at room temperature for 30 min, protected from light
5. Reagent. 2 uL CD47-His (12.5 nM) in Assay buffer
6. Centrifuge. Centrifuge plate for 30 s at 1000 RPM
7. Incubation.#Incubate reagents at room temperature for 30 min, protected from light
8. Reagent. 1 uL Ni-NTA beads (10 ug/mL) added to respective wells
9. Reagent. 1 uL SAV beads (10 ug/mL) added to respective wells
10. Centrifuge. Centrifuge plate for 30 s at 1000 RPM
11. Incubation. Incubate reagents at room temperature for 30 min, protected from light
12. Detector. Measure AlphaScree n on EnVision (1536A1 aperture)
Where possible, perform Donor bead dilution and addition away from direct sunlight or with bright overhead lights turned off (<100 lux, similar to hallway lighting). Lighting should still be bright enough to allow accurate pipetting.
1. Assay buffer composition.#Phosphate buffered saline (PBS; 10 mM Phosphate, 137 mM NaCl, and 2.7 mM KCl; pH 7.4), 0.05% IGEPAL CA-630
2. 23nL of […] library compounds (7 plates) or DMSO vehicle control transferred to 9 Greiner white/solid bottom high base, TC plates in 7 interplate 1:5 titrations (see Yasgar, A. et al. 2008) with Pintool. Two of the 9 plates are DMSO-only in compound field at beginning and end of compound library-treated plates.
12. Aperture = 1536 plate HTS AlphaScreen; plate-detector distance = 0; Total measurement time = 240; Ex. time = 80 ms (33%); Afterglow CT1 corr. factor = 0; Glow CT2 corr. factor = 0; Bleach CT3 corr. factor = 0; Ref. signal= 417733; Ref. AD gain = 2

Row | SMILES | activity change, negative = inhibition [%]
1 | NNC(N)=O | 0.559
2 | CC(=O)NBr | 5.14
3 | CP(=O)(O)C1=CCNCC1 | -1.39
4 | COc1ccc2c(c1)C13CCCCC1C(C2)N(C)CC3 (stereo not given) | 2.6
5 | N=C(N)c1ccc(CS(=O)(=O)F)cc1 | 0.253
6 | Cc1sc2ccccc2c1CC1=NCCN1 | -1.81
7 | Cc1c2ccncc2c(C)c2c1[nH]c1ccccc12 | 10.4
8 | C[N+]1(C)CCN(c2ccccc2)CC1 | -2.9
9 | CCNC(=O)[C@H]1O[C@@H](n2cnc3c(N)ncnc32)[C@H](O)[C@@H]1O | -3.85
10 | Nc1ccc(CCN2CCN(c3cccc(C(F)(F)F)c3)CC2)cc1 | -23.9
11 | COC(=O)N1CCN(C(=O)Cc2ccc(Cl)c(Cl)c2)C(CN2CCCC2)C1 (stereo not given) | 1.73
12 | OCc1cnc[nH]1 | 0.523
13 | CCCN(CCC)[C@H]1CCc2c(F)ccc(O)c2C1 | 3.79
14 | C[C@H](N)Cc1cccc(C(F)(F)F)c1 | 1.14
15 | Nc1cc2c(ncn2CCOCP(=O)(O)O)c(=O)[nH]1 | 2.97
16 | CCCN(CCC)C1CCc2cccc(O)c2C1 (stereo not given) | 3.33
17 | CCOC(=O)c1ncn2c1[C@@H]1CCCN1C(=O)c1cc(OC)ccc1-2 | -0.169
18 | O=C1CC[C@@]2(O)C3Cc4ccc(O)c5c4C2(CCN3CC2CC2)[C@H]1O5 (stereo not given in full) | 1.17
19 | NC(N)=Nc1ccc2[nH]c3c(c2c1)C[C@@]1(O)[C@H]2Cc4ccc(O)c5c4[C@@]1(CCN2CC1CC1)[C@H]3O5 | -10.8
20 | O=[N+]([O-])c1cc(O)c(O)c([N+](=O)[O-])c1 | -10.6

Row | SMILES | activity change, negative = inhibition [%]
21 | C[N+](C)(C)CC#CCN1CCCC1=O | 2.38
22 | OC1CCCCC1N1CCC(c2ccccc2)CC1 (stereo not given) | 0.569
23 | CCCCCCCCCCCCCC(=O)O[C@@H]1[C@@H](C)[C@@]2(O)[C@@H](C=C(CO)C[C@@]3(O)C(=O)C(C)=C[C@@H]23)C2C(C)(C)[C@@]21OC(C)=O (stereo not given in full) | -13.7
24 | NC(=O)c1ccc(OCC(O)CN2CC=C(c3ccc(F)cc3)CC2)cc1 (stereo not given) | 3.97
25 | Cc1o[nH]c(=O)c1CC(N)C(=O)O (stereo not given) | -2.18
26 | C[N+]1(C)C2CCC1CC(OC(=O)c1c[nH]c3ccccc13)C2 (stereo not given) | 1.97
27 | COc1ccc2[nH]cc(CCN)c2c1 | -5.23
28 | CC(C)NP(=O)(NC(C)C)OP(=O)(NC(C)C)NC(C)C | -0.441
29 | Cc1[nH]c2ccc(O)cc2c1CCN | -15.7
30 | C[C@H]1C2Cc3ccc(O)cc3[C@@]1(C)CCN2CC1CC1 | 5.14
31 | C=CCN1C[C@@H](C)N([C@H](c2ccc(C(=O)N(CC)CC)cc2)c2cccc(OC)c2)C[C@@H]1C | 0.292
32 | NC(C(=O)O)c1cc(=O)[nH]o1 (stereo not given) | 2.8
33 | NC(CCCCCP(=O)(O)O)C(=O)O (stereo not given) | 0
34 | NCCCP(=O)(O)O | 1.52
35 | CN1CCc2cc(O)cc3c2[C@H]1Cc1ccc(O)c(O)c1-3 | -5.82
36 | c1ccc2cc(CC3=NCCN3)ccc2c1 | 1.17
37 | Cc1cc([C@@H]2CCCN2C)on1 | -14.7
38 | CC(N)Cc1c[nH]c2ccc(O)cc12 (stereo not given) | 0.529
39 | NC(=O)COc1c(F)cc(SCCNS(=O)(=O)c2ccccc2)cc1F | -7.1
40 | C[C@H](N)CN1CCc2ccc(Br)cc21 | -14.5

— PubChem BioAssay (NCATS)
